An excerpt weighted towards active compounds, which were near 1.8% of everything screened.
RPL19A TOR yeast – modulators of TOR pathway RPL19A-GFP in S. cerevisiae | S. cerevisiae RPL19A-GFP strain, flow cytometry, 3 h; stronger effect = lower value | percent response vs DMSO, % at 10 µM | 330,000 compounds, 0.3% hits | AID 2025;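 active = percent response vs DMSO below 50%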;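 also: median channel GFP fluorescence of the barcoded RPL19A-GFP strain; ratio of sample median GFP to plate DMSO average so 100% = DMSO; lower means less RPL19A-GFP as with rapamycin TOR inhibition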
CIT2-GFP yeast – modulators of TOR pathway CIT2-GFP in S. cerevisiae; S. cerevisiae CIT2-GFP strain, flow cytometry, 3 h; 100 means same as DMSO wells; GFP response vs DMSO, % at 10 µM; 320,000 compounds, 0.065% hits; AID 2029;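 active = GFP response relative to DMSO above a set limit, near the screen mean plus 3 SD, cut at about 150% in these data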;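 also: ratio of well median GFP fluorescence to mean of DMSO wells on the plate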
MEP2 TOR yeast – alters MEP2-GFP fluorescence in TOR pathway yeast screen. S. cerevisiae MEP2-GFP strain, flow cytometry GFP, 3 h; 100% = DMSO control level. GFP response vs DMSO, % at 10 µM. 330,000 compounds, 0.51% hits. AID 2016;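 active = GFP response versus DMSO above a set limit, roughly screen mean plus 3 SD, cut at about 180% in these data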;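 also: median GFP fluorescence of the barcode-gated MEP2-GFP cells per well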
Myeloid diff 2 – compounds promoting myeloid differentiation | 360,000 compounds, 1% hits | ER-HoxA9 myeloid progenitors, lysozyme-GFP differentiation, flow cytometry | calls only at 10 µM;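 active = normalized GFP-positive differentiation at or above the plate's own cutoff, the solvent-only control mean plus 3 SD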;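 also: cells exposed to compound for four days before flow analysis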
AGP1 TOR yeast – modulators of TOR pathway AGP1-GFP in S. cerevisiae | S. cerevisiae AGP1-GFP multiplex flow cytometry, 3 h; GFP as percent of DMSO wells | GFP response vs DMSO, % at 10 µM | 320,000 compounds, 0.02% hits;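 active = GFP response relative to DMSO above a set limit, near screen average plus 3 SD, cut at about 150% in these data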;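 also: median GFP channel fluorescence of the gated AGP1 strain per well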
LAP4 TOR yeast – alters LAP4-GFP fluorescence in TOR pathway yeast screen; S. cerevisiae LAP4-GFP multiplex, flow cytometry GFP, 3 h; median GFP as percent of DMSO wells; GFP response vs DMSO, % at 10 µM; 320,000 compounds, 0.34% hits;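 active = GFP response vs DMSO above a set limit, about the screen mean plus 3 SD, cut at about 150% in these data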
Myeloid diff CP1 – compounds promoting myeloid differentiation; calls only; shares compounds with Myeloid diff 2; 2,300 compounds, 2% hits; AID 651706; ER-HoxA9 myeloid progenitors, GFP/Mac1 double-positive flow;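 active = share of green or green-and-red cells above 9 and 9% in run 1 or 4 and 3% in run 2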
GFP autofluor – compound fluorescence in myeloid differentiation counter-screen | ER-HoxA9 myeloid progenitors, no estrogen, GFP autofluorescence flow cytometry; vehicle wells 0%, positive control 100% | AID 651707 | fluorescence response, % (test concentration not listed) | 2,300 compounds, 7.4% hits | shares compounds with Myeloid diff 2;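 active = over 5% cells positive for green fluorescent reporter, or over 2% positive for both it and APC stain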;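 also: range taken on the double positive population between DMSO and positive control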
An asterisk follows results filed as active; i = inactive; x = no result given; + = active, no number.

SMILES | RPL19A TOR yeast | CIT2-GFP yeast | MEP2 TOR yeast | Myeloid diff 2 | AGP1 TOR yeast | LAP4 TOR yeast | Myeloid diff CP1 | GFP autofluor
COc1ccc(-c2sc3ccccc3c2-c2ccc(O)cc2)cc1 | 100 | 101 | 95 | i | 99 | 97 | x | x
COc1ccccc1CC(NC(C)=O)C(=O)NC1CCN(C(=O)NCc2ccccc2)CC1 (stereo unspecified) | x | x | x | i | x | x | x | x
COCc1cc(C)nc(SCC(=O)Nc2ccccc2N2CCOCC2)c1C#N | 103 | 104 | 104 | i | 108 | 102 | x | x
CCOCCOc1nc2c(c(=O)n(C)c(=O)n2C)n1Cc1ccc(C)cc1 | 101 | 102 | 94 | i | 98 | 89 | x | x
Cc1ccccc1C1C(C#N)=C2NC(=O)c3c(sc4c3CCCCC4)N2C2=C1C(=O)CC(C)(C)C2 (stereo unspecified) | 95 | 100 | 96 | x | 96 | 98 | x | x
O=S1(=O)N=C(N2CCN(Cc3ccccc3)CC2)c2ccccc21 | 105 | 97 | 102 | + | 108 | 98 | i | 0
N#CC1=C(S)N(c2ccccc2)C(c2ccc(-c3cc(Cl)ccc3Cl)o2)NC1=O (stereo unspecified) | 107 | 109 | 105 | i | 105 | 76 | i | 0
Cc1ccc(Nc2nc(C)c3c(n2)CC(C)CC3=O)c(C)c1 (stereo unspecified) | 95 | 100 | 108 | i | 107 | 115 | x | x
C[C@]12CCC(=O)C[C@@H]1CC[C@@H]1[C@@H]2CC[C@]2(C)[C@@H](C(=O)COC(=O)CCC(=O)O)CC[C@@H]12 | 98 | 82 | 95 | i | 92 | 92 | x | x
O=C(Nc1ccccc1)c1ccc2nc(-c3ccco3)c(-c3ccco3)nc2c1 | 99 | 104 | 101 | i | 94 | 109 | i | 0
CSc1nsc2nc(=O)c(/C=C3\C(C)=Nc4ccc(C)cc43)c(N)n12 | 94 | 98 | 100 | i | 100 | 112 | x | x
O=C1CC(=C(c2ccccc2)c2ccccc2)C(=O)N1CCCCN1CCN(c2ccccc2)CC1 | 93 | 100 | 96 | i | 94 | 94 | x | x
COc1ccc(CC(=O)Nc2ccc(S(=O)(=O)Nc3ncccn3)cc2)cc1 | 103 | 94 | 103 | + | 105 | 103 | i | 1
Cc1onc(-c2ccccc2)c1C(=O)OCC(=O)Nc1ccc(C#N)cc1 | 100 | 92 | 97 | i | 101 | 102 | x | x
CCCCOC(=O)c1ccc(N=Nc2c(C)c(C#N)c(O)[nH]c2=O)cc1 | 94 | 94 | 95 | i | 96 | 98 | x | x
CCC(C)N(C(=O)Cn1nnc2ccccc21)C(C(=O)NCc1ccco1)c1cccc(OC)c1 (stereo unspecified) | 102 | 101 | 106 | i | 104 | 102 | i | 0
NS(=O)(=O)c1ccc(NC(=O)COc2ncnc3sccc23)cc1 | 99 | 98 | 101 | i | 101 | 103 | x | x
Cc1ccc(CC(=O)Nc2ccc(S(=O)(=O)Nc3nccc(C)n3)cc2)cc1 | 101 | 117 | 105 | i | 99 | 88 | i | 1
CCN(Cc1nc2ccccc2c(=O)[nH]1)C(=O)CN1C(=O)NC2(CCCCC2C)C1=O (stereo unspecified) | 95 | 88 | 95 | i | 97 | 107 | x | x
O=C(O)c1cc(C(=O)C2CCCCC2)c[nH]1 | 90 | 92 | 102 | i | x | 98 | x | x
CCN1C(=O)C(O)(C2COC(C)(C)CC2=O)c2cc(Br)ccc21 (stereo unspecified) | 98 | 98 | 102 | i | 104 | 97 | i | 12*
Nc1nnc(CSCc2ccccc2Cl)s1 | 102 | 91 | 102 | i | 96 | 100 | x | x
O=c1c(-c2cccs2)nc2ccccc2n1C(CCc1ccccc1)c1nc2ccccc2[nH]1 (stereo unspecified) | x | x | x | i | x | x | x | x
COc1ccc(CNC(=O)C/C(C)=N/NC(=O)Cc2ccc(OC)c(OC)c2)cc1 | 100 | 95 | 105 | i | 99 | 101 | x | x
O=[N+]([O-])c1ccccc1-c1ccc(C(=S)N2CCCCC2)o1 | 98 | 104 | 103 | i | 103 | 144 | x | x
SMILES | RPL19A TOR yeast | CIT2-GFP yeast | MEP2 TOR yeast | Myeloid diff 2 | AGP1 TOR yeast | LAP4 TOR yeast | Myeloid diff CP1 | GFP autofluor
CC(C)(C)NC(=O)C(c1ccc(-c2ccccc2)cc1)N(C[C@H]1CC[C@@H]([C@@H]2CC[C@H](CO)O2)O1)C(=O)c1ccc(C(C)(C)C)cc1 (stereo partly specified) | x | x | x | i | x | x | i | 0
CC(C)n1c(-c2ccccc2F)n[nH]c1=S | 111 | 104 | 112 | i | 108 | 109 | i | 85*
CCNCCC(=O)N1c2ccccc2Sc2ccc(C(F)(F)F)cc21 | 104 | 101 | 109 | i | 99 | 91 | x | x
COc1cccc(CN(C)C(=O)C(CCSC)NS(=O)(=O)c2ccc3c(c2)OCCO3)c1OC (stereo unspecified) | 98 | 109 | 97 | i | 106 | 98 | x | x
O=[N+]([O-])c1ccc(C=CC=Cc2ccccc2)cc1 | x | x | x | i | x | x | x | x
CC(C)N(C(=O)CN(C#N)c1nc(N(C)C)nc(N(C)C)n1)c1ccccc1 | 91 | 102 | 97 | i | 91 | 93 | i | 0
CCCCC(CC)CNC(=O)CC1Nc2c3ccccc3nc(=S)n2C1=O (stereo unspecified) | 109 | 105 | 93 | i | 116 | 97 | x | x
N/C(=N\OC(=O)c1ccc(F)cc1)c1ccccc1 | 99 | 106 | 101 | i | 61 | 113 | x | x
Cc1ccc(-n2nc3c(N4CCC(C(=O)N5CCC(C(N)=O)CC5)CC4)nnc(C)c3c2C)cc1 | 97 | 102 | 103 | i | 97 | 91 | x | x
COC(=O)c1cn(NC(=O)c2ccc([N+](=O)[O-])cc2Cl)c(=O)c2ccccc12 | 101 | 99 | 98 | + | 105 | 106 | i | 1
O=C(NCc1ccc(F)cc1)C1CC(=O)N(Cc2ccco2)C1 (stereo unspecified) | 99 | 89 | 98 | i | 92 | 98 | x | x
CC(=O)OCC1CC(COC(C)=O)C(COC(C)=O)CC1COC(C)=O (stereo unspecified) | x | x | x | i | x | x | x | x
N#CC1=C(SCC(=O)c2cc3ccccc3oc2=O)NC(=O)C(C#N)C12CCCC2 (stereo unspecified) | x | 98 | 102 | i | 102 | 98 | i | 0
CC1CCCCC1NC(=O)CSc1nc2ccccc2c(=O)n1Cc1ccco1 (stereo unspecified) | 96 | 103 | 103 | + | 104 | 94 | i | 0
CCOC(=O)C1CCN(C(=O)COc2ccc(Cl)cc2Cl)CC1 | 94 | 99 | 112 | i | 54 | 105 | i | 0
COc1ccccc1CCn1cnc(-c2ccc(OC)c(OC)c2)c1C(C)C | x | x | x | i | x | x | i | 0
CCCNC(=O)c1ccccc1NC(=O)c1ccccc1N(C)S(C)(=O)=O | 104 | 108 | 103 | i | 108 | 106 | x | x

Screens: PubChem, NMMLSC
